# Source: PubChem
# A selection: hits, their analogues and other compounds. The true share with any hit is near 2.9%.
# CRFR2-BP antag: antagonists of CRF-BP/CRF-R2 complex, primary screen, cell-based, HEK293, calcium dye fluorescence, uHTS. CRF-induced calcium fluorescence. inhibition, % at 11.8 µM. actives 0.59% (n = 350,000);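 active = inhibition of the ligand-induced calcium signal above about 50% at the single tested concentration, limit read from the data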
# MEKK2 mut-MEK5: MEK5 binding signal on mutant MEKK2 PB1, primary screen, biochemical, multiplex bead flow cytometry, Alexa488-MEK5; AID 1530, 2009; percent response, % at 10 µM; Alexa488-MEK5 binding to MEKK2 mutant; actives 0.35% (n = 290,000); in the data active = percent response above about 24%, passing the limit was not always enough
# MEKK2 WT-MEK5: modulators of MEK5 binding to wildtype MEKK2, primary screen, biochemical, multiplex bead flow cytometry, Alexa488-MEK5; binding response (% of control), % at 10 µM; Alexa488-MEK5 binding to MEKK2 WT; actives lie on both sides; actives 1.1% (n = 290,000); in the data active = binding response below about 67% or above about 130%
# CRFR2-BP ag: agonists of CRF-BP/CRF-R2 complex, primary screen, cell-based, HEK293, calcium dye fluorescence, uHTS | actives 0.46% (n = 350,000) | CRF-binding protein / CRF receptor 2 complex (human) | calcium dye fluorescence (FLIPR); percent of saturating CRF peptide response | activation, % at 13.2 µM;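 active = activation of at least 50%, plus an integration ratio under a set limit after plate pattern correction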
# ABCB6 inh MLPCN: ABCB6 transporter inhibitors, primary screen, K562-ABCB6 cells, flow cytometry, MLPCN library; ATP-binding cassette sub-family B member 6 (Homo sapiens), Q9NP58; K562-ABCB6 porphyrin accumulation, 1 h; stronger effect = lower value; fluorescence ratio to DMSO, % at 10 µM; actives 0.19% (n = 360,000); AID 602162, 2011;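 active = fluorescence ratio to DMSO below 75%, the collection mean minus 3 SD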;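 note: signal is porphyrin accumulated inside mitochondria; lower ratio means ABCB6 inhibition with less porphyrin fluorescence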
# Target sequence (Q9NP58 whole entry, looked up): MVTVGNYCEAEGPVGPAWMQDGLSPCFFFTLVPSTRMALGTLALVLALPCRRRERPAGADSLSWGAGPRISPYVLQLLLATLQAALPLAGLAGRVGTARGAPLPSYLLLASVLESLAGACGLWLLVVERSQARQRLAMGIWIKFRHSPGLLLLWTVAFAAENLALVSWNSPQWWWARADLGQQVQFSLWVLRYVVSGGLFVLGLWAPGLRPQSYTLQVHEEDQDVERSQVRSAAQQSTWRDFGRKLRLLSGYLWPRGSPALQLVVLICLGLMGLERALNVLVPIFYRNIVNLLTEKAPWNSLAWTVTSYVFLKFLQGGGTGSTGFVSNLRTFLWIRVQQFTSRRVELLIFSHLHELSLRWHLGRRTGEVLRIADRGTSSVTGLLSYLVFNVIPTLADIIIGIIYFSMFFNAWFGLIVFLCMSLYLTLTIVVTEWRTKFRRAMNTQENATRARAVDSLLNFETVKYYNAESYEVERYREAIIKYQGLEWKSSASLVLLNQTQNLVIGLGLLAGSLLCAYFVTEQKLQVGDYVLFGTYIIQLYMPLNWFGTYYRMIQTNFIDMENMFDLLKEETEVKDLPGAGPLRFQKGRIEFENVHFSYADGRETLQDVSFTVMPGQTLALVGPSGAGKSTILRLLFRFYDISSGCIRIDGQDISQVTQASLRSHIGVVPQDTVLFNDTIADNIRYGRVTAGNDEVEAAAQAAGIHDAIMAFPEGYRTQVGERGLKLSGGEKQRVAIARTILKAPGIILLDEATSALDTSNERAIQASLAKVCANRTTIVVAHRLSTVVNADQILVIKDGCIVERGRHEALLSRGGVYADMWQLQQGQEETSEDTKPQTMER
# MEKK3 PB1 HTS: modulators of MEKK3-MEK5 PB1 binding, primary screen, biochemical, wildtype MEKK3, multiplex bead flow cytometry, Alexa488-MEK5; Mitogen-activated protein kinase kinase kinase 3 (Homo sapiens), Q99759; bead-based flow cytometry, Alexa488-MEK5 binding to MEKK3; actives lie on both sides; 0 = blocked by unlabeled MEK5, 100 = vehicle; binding response (% of control), % at 10 µM; actives 1.4% (n = 290,000); AID 1529, 2009;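 active = binding response more than 3 SD above or below the average of its plate-row segment, actives on both sides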;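 note: Alexa488 bead fluorescence after subtracting the streptavidin-only scavenger bead signal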
# MEKK2wt confirm: modulators of MEK5 binding to wildtype MEKK2, confirmation, biochemical, single concentration, multiplex bead flow cytometry. shares compounds with MEKK3 PB1 HTS. Alexa488-MEK5 binding to MEKK2 WT; actives lie on both sides. binding response (% of control), % at 10 µM. actives 2.4% (n = 5,900); in the data active = binding response below about 16% or above about 210%; inactive = in between
# MEKK2mut-MEK5: mutant MEKK2 PB1-MEK5 binding signal retest – biochemical, single concentration, multiplex bead flow cytometry, confirmation. percent response, % at 10 µM. Alexa488-MEK5 binding to MEKK2 mutant. actives 2% (n = 5,900). shares compounds with MEKK3 PB1 HTS. AID 1893, 2009; in the data active = percent response mostly above about 71%, no sharp cut-off; inactive = mostly below about 38%;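 note: higher means compound restores mutant binding toward wildtype level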
# MEKK3 confirm: MEKK3 wild-type PB1 binding to MEK5, inhibitors, confirmation, biochemical, bead multiplex flow cytometry, single concentration, wildtype; Alexa488-MEK5 binding to MEKK3; stronger effect = lower value; binding response (% of control), % at 10 µM; actives 1.8% (n = 5,900); shares compounds with MEKK3 PB1 HTS;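 active = binding response below 72% of control, or above a set upper limit, though filed actives all read lower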
# ABCB6 blocker 1: ABCB6 transporter inhibitors, confirmation, K562-ABCB6 cells, flow cytometry, cherry pick 1 | shares compounds with ABCB6 inh MLPCN | K562-ABCB6 porphyrin accumulation, 1 h; stronger effect = lower value | ratio response (% of DMSO), % at 10 µM | 700 tested, under 10 active;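 active = repeat-averaged ratio response below 75% of DMSO, the collection mean minus 3 SD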;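 note: median porphyrin fluorescence at 575 nm with 488 nm excitation from mitochondria; lower ratio means less porphyrin signal so ABCB6 inhibition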
# Numbers stand for hits; . = inactive; / = no result given; [ ] = dose if it differs, or a comment.
SMILES,CRFR2-BP antag,MEKK2 mut-MEK5,MEKK2 WT-MEK5,CRFR2-BP ag,ABCB6 inh MLPCN,MEKK3 PB1 HTS,MEKK2wt confirm,MEKK2mut-MEK5,MEKK3 confirm,others
c1ccc2c(CN3CCN(C4CCCCC4)CC3)c[nH]c2c1,.,44,168,.,.,.,.,.,.,
CCCCn1c(O)c(C(C)=NC(C)c2ccccc2)c(=O)[nH]c1=O (centres undefined),.,.,.,.,72.0,.,/,/,/,ABCB6 blocker 1=.
CCn1c(O)c(/C=N/N2CCOCC2)c(=O)n(CC)c1=S,.,.,.,.,.,143,.,.,.,
CCC(=NCC1CCCO1)c1c(O)n(-c2ccc(OC)cc2)c(=O)[nH]c1=O (centres undefined),.,.,.,.,.,.,/,/,/,
Cc1ccc2c(c1)C(c1ccccc1)NCC(=O)N2 (centres undefined),.,.,.,.,.,74.0[inhibitor],.,.,.,
CCOc1ccc(-c2cc(C)[n+](CCO)c(-c3ccc(OCC)cc3)c2)cc1,.,.,.,.,.,.,/,/,/,
ON1C2CCCCC2N(O)C1c1ccccc1 (centres undefined),.,.,33.0[inhibitor],.,.,22.0[inhibitor],.,.,.,
CCN(CC)c1ccc(N=Cc2c(O)n(-c3ccccc3)c(=O)[nH]c2=O)cc1,.,.,.,.,.,.,/,/,/,
c1ccc(C2N3CCCN23)cc1 (centres undefined),.,.,.,.,.,.,/,/,/,
CCOc1cc2c(cc1OCC)-n1cccc1C(c1cc(C)c(OC)cc1C)NC2 (centres undefined),.,.,.,.,.,.,/,/,/,
COc1cccc(N(C(C)=O)C2=NCCCS2)c1,.,.,.,.,.,.,/,/,/,
Cc1nn(Cc2ccccc2Cl)c(C)c1C(=O)OCC(=O)NC1CCCC(C)C1C (centres undefined),.,.,.,.,.,141,.,.,.,
COc1cc(CNCCc2ccc3c(c2)OCO3)cc(OC)c1OC,.,.,.,.,.,47.0[inhibitor],.,.,.,
CC(=O)c1c(O)n(-c2cccc(Cl)c2)c(=O)[nH]c1=O (tested in a mixture with another compound),.,.,.,.,.,128.0,.,.,.,
CCOC(=O)C(O)(c1ccc(NC(=O)Oc2ccccc2)cc1)C(F)(F)F (centres undefined),.,.,.,.,.,130,.,.,.,
CCOc1ccc(-c2cc(C)[n+](CCc3ccc(OC)c(OC)c3)c(-c3ccc(OCC)cc3)c2)cc1,.,37.0,141.0,.,.,.,.,.,.,
CC(C)OP(=O)(OC(C)C)C(O)c1ccc(Br)cc1 (centres undefined),.,.,.,.,.,149.0,.,.,.,
CC(C)N(Cc1ccco1)/N=C/c1c(O)n(Cc2ccccc2)c(=O)[nH]c1=O,.,.,.,.,.,.,/,/,/,
O=C1NC(=O)C2(Cc3ccccc3N3CCCC32)C(=O)N1Cc1ccccc1 (centres undefined),.,.,-30.0[inhibitor],.,.,-2.0[inhibitor],.,.,.,
Fc1ccc(CNCCc2c[nH]c3ccccc23)cc1,.,.,.,.,69.0,.,/,/,/,ABCB6 blocker 1=.
Cc1cc(C(=O)Nc2ccccc2)nn1C(C)(C)C,.,.,.,.,.,.,/,/,/,
O=c1[nH]c(=S)n(-c2ccccc2F)c(O)c1C=NCCN1CCNCC1,.,.,.,.,.,.,/,/,/,
Cc1cccc2c1=NC(=O)/C(=C/c1c(O)[nH]c(=O)[nH]c1=O)C=2,.,.,.,.,.,147,.,.,.,
O=C(O)C1C2CCC(O2)C1C(=O)Nc1cccc(Br)c1 (centres undefined),.,.,.,.,.,.,/,/,/,
CCOc1c(Cl)cc(CNCCc2c[nH]c3ccccc23)cc1OC,.,.,156.0,.,.,.,.,.,.,
SMILES,CRFR2-BP antag,MEKK2 mut-MEK5,MEKK2 WT-MEK5,CRFR2-BP ag,ABCB6 inh MLPCN,MEKK3 PB1 HTS,MEKK2wt confirm,MEKK2mut-MEK5,MEKK3 confirm,others
CCS(=O)(=O)NC(C)c1nnc2n1-c1ccc(Br)cc1C(c1ccccc1Cl)=NC2 (centres undefined),.,/,/,.,.,/,/,/,/,
CCCCn1c(O)c(C(CC)=Nc2ccc(OCC)cc2)c(=O)[nH]c1=O,.,.,.,.,74.0,.,/,/,/,ABCB6 blocker 1=.
Cn1c(O)c(/C=C2\C=Nc3ccccc32)c(=O)n(C)c1=O,.,.,.,.,.,.,/,/,/,
CCOP(=O)(OCC)/C(C#N)=C/c1ccoc1,.,.,.,.,.,.,/,/,/,
OC(c1ccccc1)(c1ccccc1)C1CCNCC1,.,.,136,.,.,.,.,.,.,
Cc1cc(O)c(CN2CC=C(c3ccccc3)CC2)cc1C(C)C,.,.,.,.,.,.,/,/,/,
O=C1NC(=S)NC(=O)C1C/C=C/c1ccccc1,.,.,-7.0[inhibitor],.,.,.,.,.,.,
CN(C)c1cc[n+](CC(O)C[n+]2ccc(N(C)C)cc2)cc1,.,/,/,.,.,/,/,/,/,
Cc1cc(C(=O)C[N+]23CCN(CC2)CC3)c(C)n1-c1ccc(Br)cc1,.,.,158.0,.,.,146.0,.,.,.,
Cc1ccc(N2C(=O)NC(=O)/C(=C\c3cc(C)n(-c4sc5c(c4C#N)CCCC5)c3C)C2=O)cc1,.,.,.,.,.,.,/,/,/,
CC[n+]1c(/C=C/N(C)c2ccccc2)sc2ccc(Cl)cc21,.,.,54.0[inhibitor],.,.,.,.,.,.,
COc1cc(C)c(CNCCc2c[nH]c3ccccc23)cc1C,.,26.0,.,.,.,.,.,.,69.0,
CCOC(=O)c1c(-n2c(C)cc(/C=C3/C(=O)NC(=O)N(CC)C3=O)c2C)sc2c1CCCC2,.,.,.,.,73.0,.,/,/,/,ABCB6 blocker 1=.
CC(C)c1ccc(-n2c(O)c(C=NCCN3CCNCC3)c(=O)[nH]c2=S)cc1,.,.,.,.,.,.,/,/,/,
Cc1ccc(S(=O)(=O)N2CCN(C(=O)COC(=O)Cc3ccccc3)CC2)c(C)c1,.,/,/,.,.,/,/,/,/,
